The results in this text go back to PubChem BioAssay.

Values joined by “and” are separate entries in the source; they are usually repeats but may differ in a detail not shown here. Identical values can stand only once. Where a structure was tested more than once in an assay, its records may differ in their call. Active and inactive are the calls of the source.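 How the source made its calls: active means normalized viability below 100% at a tested concentration; inactive means the rest.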

The first experiment is described as follows: ovarian cancer cell viability with rucaparib, profiling panel, oncology-focused library, rucaparib conditional (AID 1508598). The following applies: patient-derived ovarian cancer cells, CellTiter-Glo viability, 144 h; at 0.00122 µM; OCI-C5x cells; with rucaparib 10 µM; stronger effect = lower value; 100% = cells with rucaparib alone. On the technique in general: ATP-based viability assays read luminescence as a measure of living cells.
Consider `Cc1ccc(NC(=O)c2ccc(CN3CCN(C)CC3)cc2)cc1Nc1nccc(-c2cccnc2)n1`, for which the viability was 109% (inactive) and 103% (inactive).
Same read-out and setting: in the case of `O=NN(CCCl)C(=O)NC1CCCCC1` it was 106% (inactive); in that of `O=c1c(O)c(-c2ccc(O)c(O)c2)oc2cc(O)cc(O)c12`, 122% (inactive); in that of `COc1cc2c(N3CCN(C(=O)Nc4ccc(OC(C)C)cc4)CC3)ncnc2cc1OCCCN1CCCCC1`, 104% (inactive).
Same read-out and setting: in the case of `COC(=O)Nc1nc2ccc(C(=O)c3cccs3)cc2[nH]1` it was 116% (inactive); in that of `CN(Cc1cnc2nc(N)nc(N)c2n1)c1ccc(C(=O)N[C@@H](CCC(=O)O)C(=O)O)cc1`, 104% (inactive).

The same experiment, now with this note: patient-derived ovarian cancer cells, CellTiter-Glo viability, 144 h; at 0.00122 µM; OCI-C5x cells; without rucaparib; stronger effect = lower value.
For the compound `Cc1ccc(NC(=O)c2ccc(CN3CCN(C)CC3)cc2)cc1Nc1nccc(-c2cccnc2)n1`, the viability is 106% (inactive) and 98.3% (active).
Take `O=NN(CCCl)C(=O)NC1CCCCC1`: the viability was 123% (inactive).
Same read-out and setting: in the case of `O=c1c(O)c(-c2ccc(O)c(O)c2)oc2cc(O)cc(O)c12` it was 119% (inactive); in that of `COc1cc2c(N3CCN(C(=O)Nc4ccc(OC(C)C)cc4)CC3)ncnc2cc1OCCCN1CCCCC1`, 105% (inactive).
The same measure, in the same setting: in the case of `COC(=O)Nc1nc2ccc(C(=O)c3cccs3)cc2[nH]1` it was 108% (inactive); in that of `CN(Cc1cnc2nc(N)nc(N)c2n1)c1ccc(C(=O)N[C@@H](CCC(=O)O)C(=O)O)cc1`, 91.8% (active).

Staying with this experiment, now noted: patient-derived ovarian cancer cells, CellTiter-Glo viability, 144 h; at 0.00122 µM; OCI-P5x cells; with rucaparib 20 µM; stronger effect = lower value; 100% = cells with rucaparib alone.
For `Cc1ccc(NC(=O)c2ccc(CN3CCN(C)CC3)cc2)cc1Nc1nccc(-c2cccnc2)n1`, the viability was 95.4% (active) and 92.7% (active).
Turning to `O=NN(CCCl)C(=O)NC1CCCCC1`, the viability is 100% (active).
On the same count and under the same terms, in the case of `O=c1c(O)c(-c2ccc(O)c(O)c2)oc2cc(O)cc(O)c12` it was 97.3% (active); in that of `COc1cc2c(N3CCN(C(=O)Nc4ccc(OC(C)C)cc4)CC3)ncnc2cc1OCCCN1CCCCC1`, 97% (active).
Still for that read-out and setting: in the case of `COC(=O)Nc1nc2ccc(C(=O)c3cccs3)cc2[nH]1` it was 88% (active).
Same read-out and setting: in the case of `CN(Cc1cnc2nc(N)nc(N)c2n1)c1ccc(C(=O)N[C@@H](CCC(=O)O)C(=O)O)cc1` it was 111% (inactive).

The same experiment, now with this note: patient-derived ovarian cancer cells, CellTiter-Glo viability, 144 h; at 0.00122 µM; OCI-P5x cells; without rucaparib; stronger effect = lower value.
Take `Cc1ccc(NC(=O)c2ccc(CN3CCN(C)CC3)cc2)cc1Nc1nccc(-c2cccnc2)n1`: the viability was 96.8% (active) and 89.4% (active).
Same read-out and setting: the result for `O=NN(CCCl)C(=O)NC1CCCCC1` reads 107% (inactive).
The same measure, in the same setting: the result for `O=c1c(O)c(-c2ccc(O)c(O)c2)oc2cc(O)cc(O)c12` reads 102% (inactive); that for `COc1cc2c(N3CCN(C(=O)Nc4ccc(OC(C)C)cc4)CC3)ncnc2cc1OCCCN1CCCCC1`, 88.4% (active).
Still for that read-out and setting: in the case of `COC(=O)Nc1nc2ccc(C(=O)c3cccs3)cc2[nH]1` it was 90.4% (active); in that of `CN(Cc1cnc2nc(N)nc(N)c2n1)c1ccc(C(=O)N[C@@H](CCC(=O)O)C(=O)O)cc1`, 109% (inactive).

What is called viability is a read-out of living cells in per cent, often relative to untreated cells.
